Molecules are shown by their SMILES. Values joined by “and” are separate entries in the source; they are usually repeats but may differ in a detail not shown here. Equal values may be shown once. About 80 (0.06%) of roughly 140,000 compounds were called active. Cut-off read from the data, not from the text of the source: active = displacement above about 50%; inactive = the rest. What follows is part of a selection rich in actives, with near analogues and random picks from the rest. Some structures have more than one record in an assay (separate samples or runs), and their calls can disagree.

Heat shock 70 kDa protein 1A (Homo sapiens), sequence (P0DMV8 whole entry, looked up): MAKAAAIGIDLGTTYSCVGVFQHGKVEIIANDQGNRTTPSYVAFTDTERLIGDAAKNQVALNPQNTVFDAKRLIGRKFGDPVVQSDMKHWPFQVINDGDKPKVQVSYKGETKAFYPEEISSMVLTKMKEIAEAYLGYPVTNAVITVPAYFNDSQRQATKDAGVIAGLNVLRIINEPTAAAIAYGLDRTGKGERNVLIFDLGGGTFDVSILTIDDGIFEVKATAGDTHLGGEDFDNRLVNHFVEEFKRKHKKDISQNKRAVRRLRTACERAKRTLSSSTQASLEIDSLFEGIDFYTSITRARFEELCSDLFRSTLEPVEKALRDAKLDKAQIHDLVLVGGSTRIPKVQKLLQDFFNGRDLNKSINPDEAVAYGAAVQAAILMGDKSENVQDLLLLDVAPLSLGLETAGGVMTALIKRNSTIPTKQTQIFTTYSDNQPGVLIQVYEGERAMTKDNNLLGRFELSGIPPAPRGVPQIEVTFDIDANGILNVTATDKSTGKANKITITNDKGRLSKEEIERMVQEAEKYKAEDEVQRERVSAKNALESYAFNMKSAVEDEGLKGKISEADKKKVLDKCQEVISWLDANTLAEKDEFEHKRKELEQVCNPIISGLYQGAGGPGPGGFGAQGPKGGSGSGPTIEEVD

The experiment concerns the target Heat shock 70 kDa protein 1A (Homo sapiens) (UniProt P0DMV8). Briefly: Hsp70 inhibitors, probe displacement, primary screen, biochemical, fluorescence polarization (AID 583).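 Note: plate controls were vehicle for no effect and reference ligand for full effect.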 The note with it: mP, at 20 µM, stronger effect = higher value.
As to `O=C1CC(c2ccccc2)c2ccc(O)cc2O1` (configuration not stated), the displacement is 2.6% (inactive). Take `CCOc1cccc(=[O+]CC)c2c(C)oc(C)c12`: the displacement was 80.7% (active). With `CC1=NN(c2cccc(C(=O)O)c2)C(=O)/C1=C\c1ccco1`, the displacement is 6.9% (inactive).

Consider `COc1ccc(NC(=O)Cn2nc(C)c3ccccc3c2=O)cc1`, for which the displacement was -1% (inactive). For `O=C(NN1CCOCC1)c1cc2ccccc2oc1=O`, the displacement is 1.1% (inactive). Turning to `Cc1cc(=O)[nH]c(SCC(=O)Nc2ccc(S(N)(=O)=O)cc2)n1`, the displacement was 4.4% (inactive).

Regarding `COc1cccc(C(=O)NC2CC3CCCC(C2)N3CC(=O)Nc2ccc(N(C)C)cc2)c1` (configuration not stated), the displacement was 2.7% (inactive). As for `O=C(Cn1ncc2c1-c1ccccc1OC2)Nc1nc2ccccc2s1`, the figure is 0% (inactive); as for `O=C(O)C1Nc2c(O)cccc2C2C=CCC12` (configuration not stated), 16.1% (inactive). With `O=C1NN(c2ccc(Cl)cc2)C(=O)/C1=C\c1ccc(-c2cccc(C(=O)O)c2)o1`, the displacement is 16.5% (inactive).

On to `Cc1cc(C)c(NC(=O)c2c(-c3ccccc3)noc2C)c(C)c1`, for which the displacement is 1.9% (inactive). Regarding `O=C1C=CC2=C3Oc4c(ccc5cc(O)ccc45)C(c4ccccc4C(=O)O)C3C=CC2=C1` (configuration not stated), the displacement was 60.9% (active).

Consider `O=C1C(=O)N(CC2CCCO2)C(c2cccc([N+](=O)[O-])c2)/C1=C(/O)c1ccccc1` (configuration not stated), for which the displacement was -4.4% (inactive). Then `O=C(CCCC(=O)N1CCCCC1)NCc1ccco1`, with -1.6% (inactive); and `COc1cc(OC)cc(C(=O)N2CCN(C(=O)c3cccc(F)c3)CC2)c1`, with 2.3% (inactive); and `O=C1NC(=S)N/C1=C\c1ccc(-c2cc([N+](=O)[O-])ccc2Br)o1`, with 51.2% (active). As for `Cc1c(Cl)ccc2c1NC(C(=O)O)C1CC=CC21` (configuration not stated), the figure is 95.7% (active); as for `Cc1cc(N2C(=O)NC(=O)/C(=C\c3ccco3)C2=O)ccc1Br`, 40.3% (inactive).

Regarding `CCOc1ccc(N2C(=O)/C(=C/c3ccc(I)o3)C(=O)NC2=S)cc1`, the displacement was 96.7% (active). As for `O=C(NCC(O)c1ccccc1)C(=O)NC1CC1` (configuration not stated), the figure is -1.2% (inactive); as for `CCCn1c(=N)n(CC(=O)C(C)(C)C)c2ccccc21`, 7.1% (inactive); as for `CC(C)(C)NC(=O)CN1CCC(O)(c2ccc3c(c2)OCO3)CC1`, 5.2% (inactive).

With `COc1ccc(/C=C/C(=O)Nc2nc(C)c(C)s2)cc1OC`, the displacement is -0.1% (inactive). As for `CCOc1ccc(-c2cc(OCC)c3c(C)oc(C)c3c(=[O+]CC)c2)cc1`, the figure is -5.4% (inactive); as for `O=c1oc2c(O)c(O)ccc2c2c1CCC2`, 1.2% (inactive). `CCOc1ccc(N2C(=O)/C(=C/c3ccc(OCc4cccc(C(=O)O)c4)cc3)C(=O)NC2=S)cc1`: the displacement is 5.7% (inactive). As for `Cc1cccc(C(NC(N)=O)c2ccccc2)c1` (configuration not stated), the figure is 0.4% (inactive).

For the compound `CC(C)OC(=O)c1c(NC(=O)c2cccnc2)sc2c1CCCCC2`, the displacement was 80.1% (active). In the case of `O=C(O)C1Nc2c(C(=O)N3CCOCC3)cccc2C2C=CCC12` (configuration not stated), the displacement is 17.9% (inactive). Regarding `Nc1ccc(S(=O)(=O)O)c2cccc(O)c12`, the displacement is 34.1% (inactive) and 73.7% (active).

`Cc1ccc(-c2ccccc2)n1-c1ccc(O)c(C(=O)O)c1`: the displacement is 4.2% (inactive). For the compound `O=C1NC(=O)N(c2ccc(Cl)cc2)C(=O)/C1=C/c1ccc(I)o1`, the displacement was 15.2% (inactive).

Consider `Cc1ccc(C)c(S(=O)(=O)Nc2ccc3sc(C)nc3c2)c1`, for which the displacement was -3.2% (inactive). Then `Cc1ccc(C)n1-c1ccc(OCC(=O)O)cc1`, with 62.2% (active); and `Cc1c(C(=O)Nc2ccc3oc(-c4ccc(Cl)cc4Cl)nc3c2)cccc1[N+](=O)[O-]`, with -1.5% (inactive). Consider `CCOc1cc(/C=C2/SC(=S)NC2=O)cc(Cl)c1OCc1ccc(Cl)cc1Cl`, for which the displacement is 4.9% (inactive). For the compound `Cc1cc(I)c2c(c1)C1C=CCC1C(C(=O)O)N2` (configuration not stated), the displacement was 23.8% (inactive).

Consider `CCOC(=O)c1[nH]cnc1C(=O)Nc1ccccc1`, for which the displacement is 0% (inactive).

Regarding `Cc1nc(=O)c(-c2ccccc2)c(C)n1-c1ccc(C(=O)O)c(O)c1`, the displacement was 0.2% (inactive). As for `CCN(CC)CCn1c2ccccc2n2cc(C(C)(C)C)nc12`, the figure is 0% (inactive). As for `Cc1oc(-c2ccc(Cl)cc2)nc1CN1CCCC(C(=O)NCc2ccco2)C1` (configuration not stated), the displacement is 0.5% (inactive).

For the compound `O=C(NC1CC1)C1CCCN(C(=O)Nc2ccc(F)cc2)C1` (configuration not stated), the displacement was -7.5% (inactive). In the case of `O=C(O)c1ccc(-n2cccc2)cc1O`, the displacement was -0.2% (inactive).

For `Cc1ccc(-n2[nH]c(=O)c(/C=c3/c(C)c(C#N)c4nc5ccccc5n4c3=O)c2O)cc1C`, the displacement is 83% (active). Regarding `Cc1cc(Br)cc2c(N=Nc3cccc4cccnc34)c(O)n(C)c12`, the displacement is 3.2% (inactive).

In the case of `Cn1c(O)c(/C=C2/C=CC=N2)c(=O)n(-c2ccccc2)c1=S`, the displacement is 53% (active). As for `CCOc1cc(C2Nc3ccc4ccccc4c3C3=C2CC(C)(C)CC3=O)ccc1O` (configuration not stated), the figure is 2.3% (inactive); as for `Cc1ccc(NC(=O)CSc2nnc(-c3ccccc3Br)o2)cc1C`, -2.9% (inactive); as for `COc1cccc(OCCOc2c(Cl)cc(/C=C3/SC(=S)NC3=O)cc2OC)c1`, 0.2% (inactive). On to `O=C1C2CC=C(c3ccccc3)CC2C(=O)N1c1ccc(Br)cc1` (configuration not stated), for which the displacement was 60.4% (active). For `CN(C)c1ccc(/C=C2/SC(N=Nc3c(O)[nH]c4ccccc34)=NC2=O)cc1`, the displacement was 17.1% (inactive).

Regarding `CCOC(=O)c1c(C)nc(-c2ccccc2)nc1NC(=O)c1ccccc1`, the displacement is -1.8% (inactive). `CC(=O)C(C(C)=O)c1c(Cl)c(O)c(O)c2c(C(=O)c3ccccc3)coc12`: the displacement is 1% (inactive).

Consider `O=c1c2ccccc2nnn1CSc1nnc(-c2cccc(S(=O)(=O)N3CCCCC3)c2)o1`, for which the displacement was -0.1% (inactive).

In the case of `O=[N+]([O-])c1cc(NS(=O)(=O)Cc2ccccc2)ccc1F`, the displacement was 3.6% (inactive). Turning to `CCOC(=O)c1c(C)nc(-c2ccccc2)nc1NC(C)=O`, the displacement is 0.2% (inactive) and 7.4% (inactive). For `Cc1c(C(=O)O)cccc1-n1c(=O)c2cc3c(=O)n(-c4cccc(C(=O)O)c4C)c(=O)c3cc2c1=O`, the displacement is -1.1% (inactive). In the case of `CCOC(=O)c1ccc(N2N=C(C)/C(=C/C=C/c3ccco3)C2=O)cc1`, the displacement was 0.7% (inactive). Then `CC(NS(C)(=O)=O)C(c1cccs1)N1CCN(Cc2ccccc2)CC1` (configuration not stated), with 3.1% (inactive). As for `NC1=NC(=O)/C(=C/c2ccc(-c3cc([N+](=O)[O-])ccc3Cl)o2)S1`, the displacement was 75.9% (active). Take `CCOC(=O)C(=O)Nc1ccc(C(N)=O)cc1`: the displacement was -0.8% (inactive). For `CC(=O)Nc1ccccc1NC(=O)COc1ccc(Cl)cc1C`, the displacement was -3.3% (inactive).
